Screening data (PubChem)
Shown are actives, neighbours in structure and some others; about 21% of the full set was active somewhere.
Pf growth 96h: P. falciparum growth inhibition at 96 hour, primary screen for plastid delayed-death inhibitors; P. falciparum luciferase reporter growth, 96 h; Potency, µM (doses to about 28.7 µM), inactives show at the highest dose activity change, negative = inhibition, most hits filed as inhibitors; 320,000 compounds, 6.9% hits; further: potency means the concentration at half of the fitted maximal effect; on the % scale 0 is the no-effect control and ±100 the full control effect
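Compounds incubated with erythrocytes infected by luciferase-expressing P. falciparum (2% hematocrit, 0.05% parasitemia final) for 96 hours, 37 C in 5% CO2. Growth inhibition scored as decreased luciferase luminescence.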
CHX counter: counter-screen for Shiga toxin inhibitors: cycloheximide protein synthesis inhibition | cell reporter, cycloheximide protein synthesis inhibition counterscreen | max response, % | 300,000 compounds, 12% hits; in the data active means max response mostly above about 13%, no sharp cut-off; inactive means mostly below about 14%; further: read at 38.3 µM for the half of the compounds with a filed dose; 0% is about no effect
Shiga inhibitor: inhibitors of Shiga toxin in Vero cells; Vero cells, Shiga toxin protein synthesis inhibition reporter; inhibition, % at 38.7 µM; 290,000 compounds, 9.2% hits; in the data active means inhibition mostly above about 28%, no sharp cut-off; inactive means mostly below about 43%; further: 0% is about no effect
Pf growth 48h: inhibits P. falciparum growth in the first generation, 48 h; Potency, µM (highest dose often 28.7 µM), for inactives: top-dose activity change, negative = inhibition, usual class: inhibitors; 310,000 compounds, 5.9% hits; P. falciparum luciferase growth in erythrocytes, 48 h; further: potency means the concentration at half of the fitted maximal effect; on the % scale 0 is the no-effect control and ±100 the full control effect
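Firefly luciferase activity from engineered P. falciparum reports growth; inhibitors lower the luminescent signal. Cultures contained 2% hematocrit erythrocytes at 0.1% final parasitemia.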
NS1 function inh: inhibitors of influenza NS1 protein function; Potency, µM (doses to about 46.1 µM), for inactives: at the top dose activity, positive = more growth; 270,000 compounds, 0.4% hits; AID 2326; calls by dose curve; further: potency means the concentration at half of the fitted maximal effect; actives are rising curves; nearly all actives have a fitted effect of over 50% in size
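Read-out: OD600 growth recovery of NS1-expressing budding yeast. Cells grown overnight at 30C in -URA glucose medium, washed, resuspended and diluted 1:100 in 2% galactose assay medium, pH 6.0. Same strain lacking NS1 served as positive control.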
SARS PLP yeast: SARS-CoV PLP inhibition in yeast | S. cerevisiae expressing SARS-CoV PLpro, growth rescue | Potency, µM (series often up to 32.9 µM), for inactives: at the highest dose activity, positive = growth rescue, hits mostly activators | 330,000 compounds, 0.19% hits | AID 485353; calls by dose curve; further: potency means the concentration at half of the fitted maximal effect; 0% is about no effect; nearly all actives have a fitted effect of over 55% in size
Numbers without * were called inactive; u = inconclusive; x = not tested or not shown. Unless noted, the call rests on the fitted dose curve; in most records, active means well fitted inhibition curve with a large enough effect; inconclusive means small, poorly fitted or top-dose-only effect, or another doubt; inactive means no such curve, though single readings can be large or run the other way.

SMILES | Pf growth 96h | CHX counter | Shiga inhibitor | Pf growth 48h | NS1 function inh | SARS PLP yeast
c1ccc(Nc2nc3ccccc3[nH]2)nc1 | u | 70* | 86* | u | -33% | u
CCN(CC)C(=O)C1CCC(CNS(=O)(=O)c2cccc3nsnc23)CC1 (centres undefined) | u | -3 | -4 | 9% | -5% | u
CC(=O)N(c1cccc(C)c1)C1SC(=O)N(c2ccccc2)C1=O (centres undefined) | x | -1 | 4 | 8% | -6% | u
C=CCn1c(O)c(N=NC(=O)OCC)c2ccccc21 | 30% | 2 | -5 | 22% | -9% | -6%
O=S(=O)(Nc1ccc2oc(-c3ccccc3)nc2c1)c1ccccc1 | x | 31* | 51 | 31% | -64% | -31%
CCN(CC)C(=O)c1cccnc1 | -16% | x | x | -4% | x | x
COc1ccccc1NC(=O)CCCC(=O)OC(C)C(=O)c1ccccc1 (centres undefined) | 0% | 1 | -8 | -14% | -7% | 0%
CC(=O)c1cccc(NC(=O)C23CC4CC(C2)CC(n2cncn2)(C4)C3)c1 | 29% | 5 | 11 | -6% | 19% | -3%
COC(=O)C(O)(c1ccc(NC(=O)c2cccs2)cc1)C(F)(F)F (centres undefined) | 74% | 33* | 72* | 75% | -2% | 0%
O=C(N/N=C/c1ccc2c(c1)OCO2)c1cccs1 | 123% | 56* | 68* | 202% | -24% | -26%
C[n+]1ccccc1/C=N/O | u | -2 | -17 | -4% | 5% | -4%
CCc1nnc(NC(=O)CN2CCN(Cc3ccc(C)cc3)CC2)s1 | 9.3µM* | -3 | -4 | -12% | 8% | 4%
CNc1nc(N/N=C/c2ccc([N+](=O)[O-])cc2)nc(Nc2ccccc2)n1 | u | 0 | 17 | 3.3µM* | 27% | -58%
O=C(Nc1ccc([N+](=O)[O-])cc1O)Nc1ccccc1Br | x | 36* | 61* | x | x | x
CSc1ccc(-c2nnn(Cc3ccccn3)n2)cc1 | u | 19* | 79* | 118% | -60% | 2%
CC(/C=C/c1ccccc1)NC(N)=O (centres undefined) | -5% | -2 | -4 | 0% | 4% | u
CN(C)CCOc1ncnc2c1oc1ccccc12 | x | 1 | 2 | 11% | -5% | 5%
CN(CCNC(=O)CN1CCN(Cc2ccccc2Cl)C1=O)Cc1ccccc1 | u | 0 | -22 | x | -1% | 5%
CCCSc1nnc(NC(=O)Nc2ccccc2)s1 | -98% | 19* | 21 | 48% | -7% | 28%
CCOC(=O)Cc1cnc(N)s1 | u | 0 | 6 | 12% | x | -3%
CCC(C)c1ccc(NC(=O)CSc2nncn2N)cc1 (centres undefined) | 81% | 26 | 35 | 51% | 7% | -7%
CC(C)Oc1ccc(C(=O)NC2=NCCS2)cc1 | 183% | 20* | 57 | 468% | x | -1%
C1CCN=C(Nc2nc3c(s2)CCCC3)CC1 | u | 39* | 120* | 80% | -4% | 1%
COc1ccc(C2/C=C\CN(C(=O)C3CCCC3)[C@H](Cc3ccccc3)C(=O)N2Cc2ccc(F)cc2)cc1 (some centres undefined) | 10µM* | 1 | 5 | 8.3µM* | 9% | -1%
O=S(=O)(c1cccs1)N1CCN(Cc2nc3ccccc3s2)CC1 | u | 38* | 49* | u | -16% | 1%
SMILES | Pf growth 96h | CHX counter | Shiga inhibitor | Pf growth 48h | NS1 function inh | SARS PLP yeast
CCOc1nc(NC(=O)NS(=O)(=O)c2ccccc2F)nc(-c2ccccc2)n1 | u | 21 | 53* | 63% | x | 4%
COc1cccc(OC)c1C(=O)Nc1ccnn1C | 23% | -3 | -15 | -7% | 0% | -5%
COc1ccc(C2/C=C\CN(Cc3ccccc3)CC(=O)N2Cc2ccc(F)cc2)cc1 (centres undefined) | x | 8 | 14 | x | x | x
COc1ccccc1NC(=O)c1oc2ccccc2c1NC(=O)C1CC1 | 15µM* | -3 | -12 | 12µM* | -2% | 7%
O=C(Cc1ccc(-c2ccccc2)cc1)N1CCOCC1 | -1% | 9 | 17 | 10% | -12% | 1%
CC1(C)CC(=O)C(C=Nc2cc(C(=O)c3ccccc3)ccc2N)=C(O)C1 | 14% | 24* | 101* | -70% | 1% | -15%
Nc1c(C(=O)CSc2nccn2-c2ccc(Cl)cc2)c(=O)[nH]c(=O)n1C1CC1 | u | x | x | u | x | -1%
Cc1cc(Cl)ccc1C1=CC(=O)C[C@H](c2ccc(F)cc2)C1 | u | x | x | u | x | 1%
COc1cc2nc(CN3CCN(S(=O)(=O)c4ccccc4C(F)(F)F)CC3)[nH]c(=O)c2cc1OC | x | x | x | x | x | 0%
O=C(OCC(=O)N1c2ccccc2Sc2ccccc21)c1ccc[n+]([O-])c1 | u | 2 | 2 | -24% | x | 1%
Cc1ccc(N2CN(CCc3ccccc3)CNC2=S)cc1 | u | 1 | -1 | 9.3µM* | -1% | 0%
C=CCn1c(C)cc(C(=O)CSc2nc3ccccc3c(=O)[nH]2)c1C | u | 63* | 90* | -40% | -12% | -9%
Cc1ccc(C2(C)NC(=O)N(CC(=O)NCc3ccccc3Cl)C2=O)cc1 (centres undefined) | -12% | 12* | 2 | -7% | -2% | -1%
COc1ccc(NC(=O)COC(=O)CC2CCCC2)cc1Cl | -4% | x | x | 5% | x | -4%
O=C(Nc1ccccc1C(F)(F)F)c1cc(S(=O)(=O)N2CCOCC2)ccc1F | 0.93µM* | -2 | 14 | 10% | -3% | 18%
COc1cc2c(cc1OC)CN(C(=O)c1ccc(Cl)c(S(=O)(=O)N3CCCC3)c1)CC2 | x | x | x | x | x | 0%
O=C(CN1CCc2ccccc2C1)NC1CCCC1 | -5% | 6 | -2 | 1% | 4% | 0%
CCn1nnnc1SCC(=O)Nc1nc(C)c(C)s1 | u | 29* | 44* | 85% | 0% | 12%
CCc1nn(CC(=O)NCCN2CCN(C)CC2)c(=O)c2cc3c(OC)cccc3n12 | u | 4 | -6 | -34% | 14% | 4%
CN(CC(=O)Nc1c(Cl)cccc1Cl)C(=O)C1=COCCO1 | 11% | x | x | 5% | x | -1%
COc1ccc(-n2c(=O)[nH]cc(C(=O)Nc3ccc4c(c3)OCCO4)c2=O)cc1OC | 7% | -4 | 15 | 10% | 16% | -5%
